# Mdm2-MdmX inh: inhibitors of human Mdm2-MdmX association, primary screen, cell-based, luminescence, split luciferase, SaOS-2, uHTS; AID 485346, 2010; SaOS-2 split-luciferase Mdm2/MdmX complementation; Protein Mdm4 (Homo sapiens) + E3 ubiquitin-protein ligase Mdm2 (Homo sapiens), …; inhibition, % at 8 µM; 330,000 compounds, 3% hits;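 active = inhibition of at least 50% at 8 µM in the primary screen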
# Calb FLC: C. albicans growth inhibition with fluconazole, primary screen, CaCi-2 strain, Alamar Blue fluorescence; C. albicans CaCi-2 (fluconazole-resistant clinical isolate) + fluconazole, 48 h; growth inhibition, % (test concentration not listed); 300,000 compounds, 0.57% hits;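 active = growth inhibition above about 58% in most replicates, limit read from the data, passing the limit was not always enough; inconclusive = exactly half the replicates above a set limit; inactive = most replicates below a set limit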;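 note: all wells also contain fluconazole at 8 µg/ml as a sub-toxic cotreatment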
# Beta apoptosis: inhibitors of cytokine-induced beta cell apoptosis, primary screen, luminescence. INS-1E cytokine-induced death, ATP luminescence, 48 h; percent of positive-control rescue, neutral wells zero. protection from apoptosis, % (no concentration beside the values). 300,000 compounds, 0.8% hits;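 active = Every replicate reaches about 75%, or at least half do and their mean reaches it too, limit read from the data; inconclusive = At least half of replicates reach the limit but their mean does not; inactive = Under half of replicates reach the limit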;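 note: higher means more ATP so stronger rescue from cytokine killing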
# PP1 inh: PP1-alpha phosphatase inhibitors, primary screen, counter-screen for PP5 inhibitor project, biochemical, fluorescence, OMFP substrate, single point; Serine/threonine-protein phosphatase PP1-alpha catalytic subunit (Homo sapiens), P62136; purified PP1alpha; inhibition, % at 6.7 µM; 320,000 compounds, 0.9% hits; AID 2235, 2010;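 active = inhibition above the mean inhibition of all tested compounds plus 3 SD, computed separately for each screening campaign, cut at about 15% in these data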
# PP5 inh: PP5 phosphatase inhibitors, primary screen, biochemical, fluorescence. purified PP5c, OMFP substrate fluorescence. inhibition, % at 6.7 µM. 320,000 compounds, 0.18% hits. AID 1987, 2009;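 active = inhibition above the campaign's mean inhibition across all tested compounds plus 3 SD, cut at about 9.5% in these data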
# Target sequence (P53041 whole entry, looked up): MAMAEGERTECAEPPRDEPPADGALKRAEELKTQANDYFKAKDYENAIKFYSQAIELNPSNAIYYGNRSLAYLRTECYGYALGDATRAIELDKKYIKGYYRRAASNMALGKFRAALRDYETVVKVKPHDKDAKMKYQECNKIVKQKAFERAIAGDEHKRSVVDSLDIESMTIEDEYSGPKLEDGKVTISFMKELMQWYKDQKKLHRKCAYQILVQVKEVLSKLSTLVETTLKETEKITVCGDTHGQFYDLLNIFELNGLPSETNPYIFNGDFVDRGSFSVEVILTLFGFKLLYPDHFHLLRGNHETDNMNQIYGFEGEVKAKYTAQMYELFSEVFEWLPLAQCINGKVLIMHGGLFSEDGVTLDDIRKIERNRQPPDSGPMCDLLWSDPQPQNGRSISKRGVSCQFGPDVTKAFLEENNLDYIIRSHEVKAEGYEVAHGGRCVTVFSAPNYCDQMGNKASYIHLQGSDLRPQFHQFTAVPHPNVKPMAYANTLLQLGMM
# CSC inhib: cancer stem cell viability inhibitors, primary screen, luminescence | cancer stem cell-like cells viability | 300,000 compounds, 1.1% hits | inhibition, % at 7.5 µM; in the data active = inhibition above about 75%; inconclusive = no clear call, values can overlap the other calls; tested in HMLE shEcad cells
# PP1 confirm: PP1 phosphatase inhibitors, confirmation, biochemical, fluorescence, OMFP substrate, triplicate; 1,900 compounds, 52% hits; inhibition, % at 6.7 µM; purified PP1alpha; shares compounds with PP1 inh;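 active = mean PP1 inhibition above a set limit taken from the earlier primary screen, cut at about 15% in these data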
# PP5 inh counter: PP5 phosphatase inhibition by PP1 hits, confirmation, counter-screen for PP1 inhibitor project, biochemical, fluorescence, triplicate | AID 2360, 2010 | 1,900 compounds, 4% hits | purified PP5c, OMFP fluorescence | shares compounds with PP1 inh | inhibition, % at 6.7 µM;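 active = mean PP5 inhibition over triplicate wells above about 9.5% taken from the earlier PP1 screen, limit read from the data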
# Numbers stand for hits; n = inactive; u = inconclusive; x = no result shown. The list is not random: actives were taken first. Their share in the collection is about 4.9%.
SMILES,Mdm2-MdmX inh,Calb FLC,Beta apoptosis,PP1 inh,PP5 inh,CSC inhib,PP1 confirm,PP5 inh counter
CCCn1nc(C(=O)OCC(=O)NC(C)c2ccccc2)c2ccccc2c1=O (stereo not drawn),n,n,n,n,n,n,x,x
CC(=O)c1ccc(N2CCN(C(=O)c3ccc(Cn4c(=S)[nH]c5ccc(N6CCOCC6)cc5c4=O)cc3)CC2)cc1,n,n,n,45,n,n,29,n
COc1ccccc1-c1nc2ccc(Cl)cc2c(=O)n1O,n,n,n,n,n,n,x,x
CCCOc1cccc(C2C(C(=O)c3ccc(C)o3)=C(O)C(=O)N2CCN2CCOCC2)c1 (stereo not drawn),n,n,n,n,n,n,x,x
COc1ccc(/C=N/NC(=O)c2cc3cc(OC)c(OC)cc3[nH]2)cc1,n,n,n,n,n,n,x,x
CCOC(=O)c1sc(N2C(=O)C(O)=C(C(=O)c3ccco3)C2c2ccco2)nc1C (stereo not drawn),x,n,n,18,n,n,n,n
O=C(CSc1nc2ccccc2c(=O)n1Cc1ccccc1)Nc1ccc(Br)cc1C(=O)O,n,n,n,19.9,n,n,15.2,n
CC(C)(C)NC(=O)C(c1ccc(-c2ccccc2)cc1)N(C[C@H]1CC[C@@H]([C@@H]2CC[C@H](CO)O2)O1)C(=O)c1ccc2ccccc2c1 (stereo partly drawn),n,x,x,x,x,x,x,x
O=[N+]([O-])c1ccccc1/C=C/C=N/n1c(-c2ccc(Cl)cc2)n[nH]c1=S,n,n,n,25.4,n,n,27.5,n
Cc1noc(C)c1S(=O)(=O)Nc1ccccc1Oc1ccccc1,n,n,n,n,n,n,x,x
CCOc1ccc(S(=O)(=O)NCCC(=O)N2CC(C)CC(C)C2)cc1 (stereo not drawn),n,n,n,79,n,n,n,n
CCOc1cc(C2C(C(=O)c3ccc(C)o3)=C(O)C(=O)N2CCc2ccccc2)ccc1O (stereo not drawn),n,n,n,33,n,n,38,n
CCc1ccc(/C=N\n2cnnc2)cc1,n,n,n,n,n,n,x,x
COc1ccc2nc(N3C(=O)C(O)=C(C(=O)c4ccco4)C3c3ccc(C)o3)sc2c1 (stereo not drawn),n,x,x,x,x,x,x,x
O=C(/C=C/c1cccnc1)c1ccc(NC(=O)c2cccc(Br)c2)cc1,n,n,n,n,n,n,x,x
O=C(CSCC(=O)N1CCN(c2ccccc2)CC1)Nc1nc(-c2ccc(Cl)s2)cs1,n,n,n,26.7,n,n,n,n
Cc1cc(N2C(=O)C(O)=C(C(=O)c3ccc(C)o3)C2c2cccc(Oc3ccccc3)c2)no1 (stereo not drawn),n,n,n,29,n,n,29,n
CCOC(=O)C1CCN(C(=O)Nc2ccc3nc(-c4ccco4)c(-c4ccco4)nc3c2)CC1,n,u,n,31.2,n,n,n,n
O=[N+]([O-])c1ccc(N2CCN(S(=O)(=O)c3ccccc3)CC2)cc1NCc1ccco1,n,n,n,n,n,n,x,x
Cc1cccc(/C=N/NC(=O)c2ccc(NC(=O)c3ccc(F)cc3)cc2)n1,n,n,n,n,n,n,x,x
CCN1CCN(c2nc3sc4c(c3c(=O)n2-c2ccc(OC)cc2)CCCCC4)CC1,n,n,n,n,n,n,x,x
O=C(N/N=C/c1cc([N+](=O)[O-])cc([N+](=O)[O-])c1O)/C(=C\c1cccs1)NC(=O)c1ccccc1,n,n,n,21,n,n,30,n
O=C(NCc1ccc(F)cc1)c1cccc2c1C(=O)c1ccc(Cl)cc1S2(=O)=O,n,x,n,x,x,n,x,x
O=C(CC1S/C(=N/N=C/c2c[nH]c3ccc(OCc4ccccc4)cc23)NC1=O)Nc1ccccc1 (stereo not drawn),n,n,n,23.7,n,n,24.4,n
CCCC(=O)NC(c1cccs1)c1cc([N+](=O)[O-])c2cccnc2c1O (stereo not drawn),x,n,n,18,n,106,16,n
SMILES,Mdm2-MdmX inh,Calb FLC,Beta apoptosis,PP1 inh,PP5 inh,CSC inhib,PP1 confirm,PP5 inh counter
COc1cc(NC(=O)Cn2nc(C(F)(F)F)c(Br)c2C)cc([N+](=O)[O-])c1,n,n,n,n,n,n,x,x
CC(=O)c1ccc(NC(=O)C2CCCNC2=O)cc1 (stereo not drawn),n,n,n,21.6,n,n,n,n
CCC(=O)OCCNc1cc(SCCC(=O)OC)c2nonc2c1[N+](=O)[O-],n,n,n,n,n,n,x,x
Cc1ccc(C(=O)N(C)CC(=O)Nc2ccc(Cl)c(C(F)(F)F)c2)cc1S(=O)(=O)N1CCCCC1,n,x,n,n,n,x,x,x
O=C(COc1ccc2c3c(c(=O)oc2c1)CCCC3)N1C[C@H]2C[C@@H](C1)c1cccc(=O)n1C2,n,n,n,30,n,n,30,n
Cc1cc(C)c2c(n1)SCC(=O)N2CC(=O)Nc1ccccc1Cl,n,n,n,n,n,x,x,x
O=C(O)c1cc(-c2ccccc2)n(-c2ccc(Cl)cc2)n1,n,n,n,24,n,n,31,n
COc1ccc(/C=C/C(=O)NC(=S)Nc2cc([N+](=O)[O-])ccc2O)cc1OC,n,n,n,43,n,n,39,n
CCOc1cc(/C=N/N=C(/N)c2nonc2N)cc(Br)c1OCc1ccc(Cl)cc1,n,n,n,17.9,n,n,n,n
CCN(CC)CCC(c1ccc(N(C)C)cc1)c1c(OC)cc(OC)c2c(-c3ccccc3)cc(=O)oc12 (stereo not drawn),n,x,n,n,n,n,x,x
Cc1cccc(C)c1NC(=O)CNC(=O)c1cccnc1,n,n,n,n,n,n,x,x
O=C1CC(c2ccccc2)=NN1c1nc(-c2ccccc2)cs1,n,u,n,20,n,n,n,n
Cn1c(CNC(=O)CNS(=O)(=O)c2ccc(F)cc2F)cc(=O)n(C)c1=O,n,x,n,n,n,n,x,x
CC(=C\c1ccccc1)/C=C1/SC(=S)N(CCCC(=O)O)C1=O,n,n,n,x,x,n,x,x
Cc1cccc(NC(=O)c2cc(-c3ccccn3)nc3ccccc23)c1C,n,n,x,n,n,x,x,x
CCCCCCc1cc2cc(-c3nnc(-c4ccccc4OC)o3)c(=O)oc2cc1O,n,n,x,20,n,u,n,n
COc1cccc(/C=N/NC(=O)N/N=C/c2cccc(OC)c2O)c1O,n,n,n,21.5,n,n,16.0,n
O=C1C(=O)N(CCS(=O)(=O)c2ccccc2)c2ccc(F)cc21,n,n,n,n,n,n,x,x
